Reference: the supplement of paper PMC3545927
The list shows a part of the results. The hit rate among all sequences tested is not known here.

Biological target: furin, P09958
Assay: furin cleavage Z-score vs untreated control; higher = more cleavage, active = 3.5 or more, inactive = 1 or less, 8 variable residues between constant flanks
How it was run: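 Sequencing of released DNA, tagged with adapters by PCR, gave read counts used as abundance. That DNA was freed when purified furin cut N-terminally bead-bound 8-mer peptides fused to a cDNA oligonucleotide, in 0.01 ml reactions at 1:10 enzyme:substrate in 50 mM HEPES pH 7.5 with CaCl2 and NaCl, lasting 7.5, 15 or 30 min. The cleavage Z-score was the lowess-adjusted log count versus furin-free reactions, scaled by median absolute deviation.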

furin, P09958, sequence (P09958 whole entry): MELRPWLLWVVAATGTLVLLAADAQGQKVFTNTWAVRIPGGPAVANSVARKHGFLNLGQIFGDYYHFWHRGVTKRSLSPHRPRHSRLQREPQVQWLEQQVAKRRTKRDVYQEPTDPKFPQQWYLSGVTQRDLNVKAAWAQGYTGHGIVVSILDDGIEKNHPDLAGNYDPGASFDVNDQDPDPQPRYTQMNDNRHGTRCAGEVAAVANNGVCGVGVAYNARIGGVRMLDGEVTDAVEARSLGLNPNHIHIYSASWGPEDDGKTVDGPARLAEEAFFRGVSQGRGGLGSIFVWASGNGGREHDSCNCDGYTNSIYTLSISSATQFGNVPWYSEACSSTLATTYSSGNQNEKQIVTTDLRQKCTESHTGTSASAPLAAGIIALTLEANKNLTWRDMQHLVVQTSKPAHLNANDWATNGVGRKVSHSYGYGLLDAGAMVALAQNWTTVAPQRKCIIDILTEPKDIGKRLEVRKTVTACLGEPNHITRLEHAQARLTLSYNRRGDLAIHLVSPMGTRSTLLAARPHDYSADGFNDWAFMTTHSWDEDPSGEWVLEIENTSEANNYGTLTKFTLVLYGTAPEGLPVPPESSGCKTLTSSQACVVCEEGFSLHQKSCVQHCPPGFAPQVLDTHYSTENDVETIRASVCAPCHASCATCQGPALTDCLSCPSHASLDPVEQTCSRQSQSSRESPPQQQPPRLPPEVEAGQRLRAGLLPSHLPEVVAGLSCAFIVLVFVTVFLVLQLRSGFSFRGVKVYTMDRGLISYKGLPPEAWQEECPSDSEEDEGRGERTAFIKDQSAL

Sequence | furin cleavage Z-score (7.5 min) | furin cleavage Z-score (15 min) | furin cleavage Z-score (30 min)
CAMEECSQRLAGNASASA [HC1753] | 0.426 (inactive) | -0.514 (inactive) | 1.09
CAWPTRRRRLAGNASASA [FS-109] | 8.56 (active) | 10.6 (active) | 9.39 (active)
CACRARRRRLAGNASASA [FS-16] | 9.49 (active) | 9.51 (active) | 8.36 (active)
CAQDVRCRRLAGNASASA [FS-478] | 1.46 | 1.58 | 0.0369 (inactive)
CALRGRSRRLAGNASASA [FS-135] | 3.28 | 5.92 (active) | 6.35 (active)
CAQGERSRRLAGNASASA [FS-282] | 0.753 (inactive) | 4.38 (active) | 1.23
CAIYQCCDLDAGNASASA [HC1490] | -1.27 (inactive) | -0.493 (inactive) | -0.515 (inactive)
CAPCTINYTIAGNASASA [HC470] | -0.109 (inactive) | -0.36 (inactive) | -0.753 (inactive)
CAEFEVPCHRAGNASASA [HC2447] | 1.12 | 0.425 (inactive) | 0.814 (inactive)
CAGRGRRRRLAGNASASA [FS-1204] | 0.638 (inactive) | 1.19 | 1.19
CALRQRRRRLAGNASASA [FS-1233] | 7.25 (active) | 8.53 (active) | 7.51 (active)
CAEPARRRRLAGNASASA [FS-1193] | 3.5 (active) | 3.06 | 4.29 (active)
CASTVCSAHLAGNASASA [HC2510] | 0.637 (inactive) | 0.629 (inactive) | 0.755 (inactive)
CASRVRTGRSAGNASASA [FS-1417] | 9.44 (active) | 9.57 (active) | 7.69 (active)
CAALNRTGRSAGNASASA [FS-748] | 9.18 (active) | 11.6 (active) | 9.72 (active)
CATCNRRKKEAGNASASA [FS-1492] | 0.181 (inactive) | 1.51 | 1.86
CAELSRTGRSAGNASASA [FS-22] | 3.94 (active) | 5.44 (active) | 5.19 (active)
CAMLAEQFKQAGNASASA [HC1022] | 1.62 | -0.39 (inactive) | 0.514 (inactive)
CAALNRRKKQAGNASASA [FS-747] | 3.62 (active) | 5.46 (active) | 3.99 (active)
CASCSSNVSVAGNASASA [HC1553] | 1.25 | -0.606 (inactive) | 0.334 (inactive)
CAVVCCSDSYAGNASASA [HC2051] | -1.19 (inactive) | 0.168 (inactive) | -0.153 (inactive)

Sequence | furin cleavage Z-score (7.5 min) | furin cleavage Z-score (15 min) | furin cleavage Z-score (30 min)
CAYGLRDARSAGNASASA [FS-900] | -0.0484 (inactive) | -0.398 (inactive) | -0.0248 (inactive)
CAPYILKRGSAGNASASA [NG2] | 1.17 | 0.28 (inactive) | 0.586 (inactive)
CAGRRLARGSAGNASASA [HC1254] | 3.43 | 4.7 (active) | 6.13 (active)
CAQDARRARSAGNASASA [FS-845] | 6 (active) | 7.49 (active) | 7.26 (active)
CAYGRRRRRSAGNASASA [FS-519] | 9.52 (active) | 10.7 (active) | 8.36 (active)
CAEVPCHRGSAGNASASA [HC2396] | 0.0196 (inactive) | 1.61 | 1.87
CAGSCRRARSAGNASASA [FS-1333] | 8.24 (active) | 6.66 (active) | 7.27 (active)
CAVAYQATVCAGNASASA [HC954] | -0.525 (inactive) | -0.292 (inactive) | -0.577 (inactive)
CAMFDSSVLCAGNASASA [HC916] | -1.5 (inactive) | -1.04 (inactive) | 0.432 (inactive)
CADGRRFRQAAGNASASA [FS-1668] | -1.15 (inactive) | -1.53 (inactive) | -0.448 (inactive)
CAICTTPCSGAGNASASA [HC1944] | -1.41 (inactive) | -0.982 (inactive) | 0.0737 (inactive)
CASTPCSVHLAGNASASA [HC2530] | -0.933 (inactive) | 0.438 (inactive) | 1.38
CALHVWIPPLAGNASASA [HC589] | 1.25 | 1.42 | 0.509 (inactive)
CASRRRRARSAGNASASA [FS-872] | 8.77 (active) | 9.73 (active) | 7.27 (active)
CARSGRSRSRAGNASASA [FS-1926] | -0.645 (inactive) | -0.505 (inactive) | -1.41 (inactive)
CAPPRRLRRSAGNASASA [FS-841] | 5.16 (active) | 4.08 (active) | 3.48
CARSGAPTYSAGNASASA [HC421] | 0.424 (inactive) | -0.13 (inactive) | -0.882 (inactive)
CAGRRRRHRSAGNASASA [FS-532] | 9.48 (active) | 10.3 (active) | 6.94 (active)
CAAWRHRARSAGNASASA [HC1620] | 0.0962 (inactive) | 1.9 | 1.59
CAIPKRLRRSAGNASASA [FS-35] | 1.85 | 0.768 (inactive) | 1.2
CARSGRRRRSAGNASASA [FS-88] | 5.85 (active) | 5.32 (active) | 4.99 (active)
